Among all 96,000 compounds or so, about 20,000 (21%) were called active.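 How the source made its calls: active means CYP2C19 inhibition above a set limit at 5 µM in the primary screen (cut at about 50% in these data); inactive means the rest.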 These entries were drawn from the full list.
Molecular target: Cytochrome P450 2C19 (Homo sapiens) (UniProt P33261)
Assay: blockers of cytochrome P450 2C19 activity – biochemical, luminescence, ADME assay, primary screen (AID 778);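 further: plate controls were negative control wells for no effect and 2.5 mM tranylcypromine positive control for full effect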
Settings: CYP2C19 Supersomes, luciferin-H EGE luminescence, 30 min; at 5 µM; hits give high values

Chain of Cytochrome P450 2C19 (Homo sapiens) (P33261 whole entry, looked up): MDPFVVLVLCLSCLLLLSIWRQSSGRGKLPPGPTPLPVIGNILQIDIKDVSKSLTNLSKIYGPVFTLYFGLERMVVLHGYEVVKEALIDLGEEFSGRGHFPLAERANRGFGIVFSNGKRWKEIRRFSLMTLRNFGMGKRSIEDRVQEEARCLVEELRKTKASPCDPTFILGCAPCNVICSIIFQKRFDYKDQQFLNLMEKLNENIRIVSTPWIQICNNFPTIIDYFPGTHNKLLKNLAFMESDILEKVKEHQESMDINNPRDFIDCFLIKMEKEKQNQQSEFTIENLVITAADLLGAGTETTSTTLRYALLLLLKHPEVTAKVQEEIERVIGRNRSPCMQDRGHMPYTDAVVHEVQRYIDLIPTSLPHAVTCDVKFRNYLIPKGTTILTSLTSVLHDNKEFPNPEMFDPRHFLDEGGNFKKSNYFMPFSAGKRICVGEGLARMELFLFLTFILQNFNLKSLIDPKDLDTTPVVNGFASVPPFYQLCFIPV

inhibition, active:
Cc1ccc(F)c(NC(=O)CCc2ccccc2)c1 65.2%, COc1ccc([N+](=O)[O-])cc1NC(=O)CCc1ccccc1 63.7%, CC1=C2C(=O)OC(c3ccoc3)C2(C)CCC1 (stereo not drawn) 78.1%, CC(=O)Nc1ccc(S(=O)(=O)NCCc2ccccc2)cc1 90.7%, O=C(COc1ccc(S(=O)(=O)NCCc2ccccc2)cc1)N1CCCC1 81.4%, CC(C)N(c1ccccc1)c1ncnc(NCCC(=O)O)c1[N+](=O)[O-] 55%, COCCCn1c(SCc2cccc(OC)c2)nc2cc(OC)c(OC)cc2c1=N 53.4%, COc1ccc(N2CCN(Cc3ccc(Br)s3)CC2)cc1 96.1%, COc1ccc(C2N=C(N)N=C(N)N2c2ccccc2)cc1OC (stereo not drawn) 57.2%, COc1ccc(N(C(=O)c2cccnc2)S(=O)(=O)c2ccc3c(c2)n(C)c(=O)n3C)cc1 57.8%, COc1cccc(NC(=O)C2c3cc(OC)c(OC)cc3C(=O)N(C)C2c2cccnc2)c1 (stereo not drawn) 50.1%, COc1ccccc1NC(=O)COc1ccc(C(=O)OCC(=O)N(C(C)C)C(C)C)cc1OC 56.4%, CCOc1ccc(S(=O)(=O)Nc2ccc(S(=O)(=O)Nc3cc(OC)ccc3OC)cc2)cc1 91.8%

inhibition, inactive:
Cc1cc([N+](=O)[O-])ccc1NCc1cccc([N+](=O)[O-])c1 -3.5%, CCn1ncc(Br)c1C(=O)Nc1cc(C)ccc1F 24%, COc1ccc(OC)c(NC(=O)CC(Cc2ccccc2OC)C(=O)O)c1 (stereo not drawn) 1.6%, CCN(CC)CCCNC(=O)CCc1ccccc1 7.3%, CCC(C)(C)c1ccc(Oc2ccc(NC(=O)COC(=O)C3=COCCO3)cc2)cc1 49.9%, Cc1ccc(C(=O)N/C(=C/c2ccco2)C(=O)NCCc2c[nH]c3ccccc23)cc1C 39.8%, CCOC(=O)N1CCN(C(=O)C2CCN(c3ncnc4c3sc3cccc(F)c34)CC2)CC1 24.8%, CC(C)C(=O)N1c2ccccc2NC2=C(C(=O)CCC2)C1c1ccc(N(C)C)cc1 (stereo not drawn) 8.1%, COC(=O)C(C)C1Sc2ccccc2NC1=O (stereo not drawn) 44.9%, O=C(COc1ccc(Cl)cc1)N1CCN(S(=O)(=O)c2ccc(Cl)cc2)CC1 -21%, COC(=O)[C@H](Cc1ccccc1)NC(=O)Nc1ccc(S(N)(=O)=O)cc1 -4.1%, Cn1c(=O)c(=O)n(C)c2cc(S(=O)(=O)NCCc3ccccc3)ccc21 6.1%, O=C(COc1ccc(/C=N/NS(=O)(=O)c2ccccc2)cc1)NCCc1ccccc1 -0.6%, N#C/C(=C(/O)COc1cccc2ccccc12)c1nc2ccccc2[nH]1 12%, CSc1nnc(-c2ccncc2)n1CCCN1CCCC1=O -0.2%, COc1ccc(-c2nn(C)c(=O)c3ccccc23)cc1NC(=O)COc1ccccc1 25.6%, CC(=O)NC1CC2CCCC(C1)N2CC(=O)Nc1ccccc1 (stereo not drawn) 11.5%, CCOC(=O)c1[nH]c2ccc(OC)cc2c1NC(=O)N1CCOCC1 2.7%, CCOC(=O)c1c(CN2CCOCC2)n(-c2ccccc2)c2ccc(O)cc12 31.8%, CCOC(=O)c1c(-n2cnnn2)sc(C)c1C 7.5%, O=C(c1ccco1)N(Cc1nc2ccccc2c(=O)[nH]1)C1CCCC1 7.2%, COc1cccc(C2/C(=C(/O)c3ccc(F)cc3)C(=O)C(=O)N2CCN(C)C)c1 (stereo not drawn) 5.9%, COc1ccc(C)cc1NC(=O)CCC(=O)Nc1nnc(C(F)(F)F)s1 -1.8%, COc1ccc(C)c(Cn2c(-c3nonc3N)nc3ccccc32)c1 18.5%, O=C(NCc1ccco1)c1cc2sccc2n1Cc1ccc(F)cc1 32.8%, O=C(NCCSc1ccccc1)c1ccco1 21.8%, Cc1cccc(N2CCN(Cc3c(C)n(C)n(-c4ccccc4)c3=O)CC2)c1C 15.2%, CCn1cc(C(=O)NCc2ccc3c(c2)OCO3)c2cc(OC)c(OC)cc2c1=O 15.2%, O=C(Cn1cc(/C=N/NC(=O)c2cccc(C(F)(F)F)c2)c2ccccc21)Nc1ccc(F)cc1 9.9%, O=C(O)C1C2C=CC(C2)C1C(=O)N1CCN(CCO)CC1 (stereo not drawn) 1%, CCCn1c(SCC(=O)c2ccc3c(c2)OCCO3)nnc1C(C)C 16.5%, c1ccc(-c2ccnc3nc(-n4cccc4)nn23)cc1 1.1%, COc1ccc(OC)c(-n2cc3c(=O)n(C)c(=O)n(C)c3c2)c1 38.6%, CC(C)C(=O)Nc1cccc(NC(=S)NC(=O)C(c2ccccc2)c2ccccc2)c1 18.9%, O=C(COc1ccc(Br)cc1F)NC1CCN(Cc2ccccc2)CC1 22.6%, Cc1ccc(-c2ccnc3nc(Sc4ncc(C(F)(F)F)cc4Cl)nn23)cc1 0%, Cc1ccc(OCC(=O)Nc2ccc(-c3nnc(-c4ccco4)o3)cc2)cc1 44.4%, COc1cc2[nH]c(=O)n(CCC(=O)NC3CCN(Cc4ccccc4)CC3)c(=O)c2cc1OC -19%, CS(=O)(=O)N1CCN(C(=O)Cc2ccccc2)CC1 16.8%, CC(=O)Oc1ccc2c(C)c(CC(C)O)c(=O)oc2c1 (stereo not drawn) 42.8%, CCOc1cc2[nH]c(=O)n(CCC(=O)NCc3ccc(OC)cc3)c(=O)c2cc1OCC -6%, O=S(=O)(c1ccc(F)cc1)n1ccc(-c2cnc(-c3ccccc3)s2)n1 13.6%, O=C(C1CCC1)N1CCc2cc(S(=O)(=O)NCc3cccnc3)ccc21 10%, Cc1cc(N=CC2=C(O)CCCC2=O)no1 2.1%, CN(C)S(=O)(=O)c1ccc(Oc2ccc(S(=O)(=O)N(C)C)cc2)cc1 19.7%, Cc1c(CN2CCC(C)CC2)c(=O)n(-c2ccccc2)n1C -0.1%, CCOC(=O)C1CCN(C(=O)C2CCN(S(=O)(=O)N3CCCC3)CC2)CC1 10.9%, Cc1ccc(NC(=S)NC(=O)c2ccc(-c3ccccc3)cc2)c(C)c1 8.6%, Cc1noc(C)c1S(=O)(=O)Nc1ccc(C(=O)O)cc1 2.3%, O=C(COc1cc(Cl)c(Cl)cc1Cl)NC(=O)NC1CCCC1 -6.2%

Reference: PubChem BioAssay AID778 (Sanford-Burnham Center for Chemical Genomics, 2007)
